Source: PubChem BioAssay AID1022 (Emory University Molecular Libraries Screening Center, 2008)
Where “and” joins values, the source holds several entries; their conditions need not be identical. Equal entries are not always repeated. The campaign covered roughly 220,000 compounds. About 3,300 (1.5%) were called active. Many of the other results were omitted from the sample, so actives are more common in it than they were. A number with no mark means an inactive call.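 Rule for the calls: active = compounds that cut the protein-peptide binding signal by more than 50% relative to plate controls in a single-dose test; inactive = the rest.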

Biological target: Induced myeloid leukemia cell differentiation protein Mcl-1 (Homo sapiens) (UniProt Q07820)
Assay: Mcl-1/Noxa binding inhibitors, primary screen, biochemical, TR-FRET, 1536-well (AID 1022);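 note: His-tagged Mcl-1 with rhodamine Noxa BH3 peptide and terbium anti-His antibody; 0% = Mcl-1 plus Noxa peptide wells and 100% = peptide-only wells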
Settings: TR-FRET Mcl-1/Noxa peptide binding, 2 h; at 21.7 µM; stronger effect = higher value

Chain of Induced myeloid leukemia cell differentiation protein Mcl-1 (Homo sapiens) (Q07820 whole entry, looked up): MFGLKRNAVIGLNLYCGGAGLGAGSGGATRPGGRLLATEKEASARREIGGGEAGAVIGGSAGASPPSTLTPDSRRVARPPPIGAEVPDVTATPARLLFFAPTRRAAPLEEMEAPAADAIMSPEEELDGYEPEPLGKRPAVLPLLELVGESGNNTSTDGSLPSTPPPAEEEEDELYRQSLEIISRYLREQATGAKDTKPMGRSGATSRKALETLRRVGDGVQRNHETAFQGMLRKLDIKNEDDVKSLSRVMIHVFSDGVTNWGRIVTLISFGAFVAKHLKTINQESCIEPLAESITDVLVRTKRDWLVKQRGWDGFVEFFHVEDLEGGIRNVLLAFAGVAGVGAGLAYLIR

SMILES	inhibition
COCCOC(=O)c1sc(=S)n(CCOC)c1N	51.1% (active)
COc1ccc(Cn2c(O)c(/C=C3/C=CC=N3)c(=O)[nH]c2=O)cc1	25%
Cc1coc2c(O)cc3c(c12)OC1(N2CCCCC2)C(=O)NCCCC31 (stereo unspecified)	62.4% (active)
Cc1nc(CNS(=O)(=O)c2cc([N+](=O)[O-])ccc2C)cs1	-0.49%
COc1ccc(C(=O)CSc2nnc(COc3ccccc3)n2Cc2ccco2)cc1	17.5%
COC(=O)c1nc(NC(=O)c2ccc(Cl)cc2)n[nH]1	-8.02%
CN(C)/C=C(/C(=O)c1ccc(Cl)c(Cl)c1)c1nnnn1-c1ccccc1	-12.2%
CN(C(=O)COC(=O)c1cc(-c2ccco2)nc2ccccc12)C1CCS(=O)(=O)C1 (stereo unspecified)	107% (active)
Cc1ccc(C)c2[nH]c(=O)c(CN(Cc3cccnc3)C(=S)NCc3ccco3)cc12	4.29%
O=C1N(c2ccccc2)C(=Nc2ccccc2)SC12CC2	1.01%
O=[N+]([O-])c1ccc(N/N=C/c2ccccc2)cc1	1.75%
Clc1ccccc1CSc1nnc(-c2ccco2)c(-c2ccco2)n1	109% (active)
CC(=O)Nc1cccc([N+](=O)[O-])c1	-1.66%
COc1ccc(C(=O)OCC(=O)c2ccc(C)c(S(=O)(=O)N3CCOCC3)c2)cc1OC	-9.99%
COc1ccc(C(=O)C2CCCN(Cc3ccc4nonc4c3)C2)c(C)c1 (stereo unspecified)	0.59%
Cc1ccc(NC(=O)/C(=C/c2ccc([N+](=O)[O-])cc2)NC(=O)c2ccccc2)cc1	3.04%
Cc1cc(C)c(C#N)c(N2CCC(C(N)=O)CC2)n1	6.16%
CC(=O)N/C(=C\c1ccc(F)cc1)C(=O)NC(Cc1ccccc1)C(=O)O (stereo unspecified)	-9.17%
O=C(CN1CCN(S(=O)(=O)/C=C/c2ccccc2)CC1)Nc1ccc(N2CCOCC2)cc1	9.11%
COc1cc(C(=S)NC2CCCCC2)ccc1O	14.7%
COCCn1nnnc1C(c1cc2ccc(OC)cc2[nH]c1=O)N1CCc2ccccc2C1 (stereo unspecified)	58.9% (active)
CCN(/N=C/c1ccccc1)c1cc(=O)n(C)c(=O)[nH]1	21%
Cc1ccc(S(=O)(=O)c2ccc(Cl)cc2)cc1S(=O)(=O)NC(C(=O)O)C(C)C (stereo unspecified)	24%
O=C(Nc1n[nH]c(C(F)(F)F)n1)c1cccs1	1.44%

SMILES	inhibition
CCOC(=O)N1CCN(C(=O)c2ccc(S(=O)(=O)c3ccc(C)cc3)c(NC(C)=O)c2)CC1	2.03%
O=c1cc(CN2CCN(S(=O)(=O)/C=C/c3ccccc3)CC2)c2ccc(O)cc2o1	57.9% (active)
CC[C@H]1CN2CCc3cc(OC)c(OC)cc3[C@@H]2C[C@@H]1C[C@H]1NCCc2cc(OC)c(OC)cc21	22.4%
CS(=O)(=O)c1ccc(Cl)c(NC(=O)Nc2ccccc2)c1	2.41%
O=C(Cn1c[n+](CC(=O)c2ccc([N+](=O)[O-])cc2)cn1)c1ccc([N+](=O)[O-])cc1	27.4% and -7.77%
CCOc1ccc(-c2n[nH]c(=S)n2/N=C/c2cc3c(cc2[N+](=O)[O-])OCO3)cc1	48.5%
Cc1nc2cc3c(cc2s1)OCO3	4.53%
Cn1nc(C(C)(C)C)c([N+](=O)[O-])c1C(N)=O	5.22%
C/C(=N\Nc1cccc(C(=O)O)c1)c1ccc2c(c1)Nc1ccccc1S2	78.5% (active)
Oc1c(C(c2ccccn2)N2CCOCC2)ccc2cccnc12 (stereo unspecified)	5.37%
O=[N+]([O-])C(=c1ccc2c(c1)N1C3=C(CCCC3)CC3CCCCC31N=2)[N+](=O)[O-] (stereo unspecified)	99.2% (active)
Cc1cccc2c1-c1sc(C(=O)NCCCN3CCc4ccccc4C3)cc1CO2	11%
Cc1nn(CC(=O)Nc2ccc(N(C)C)cc2)c(C)c1[N+](=O)[O-]	73.9% (active)
O=C(Nc1ccc(N2CCOCC2)nc1)c1c(F)cccc1F	25.6%
CC(NC(=S)Nc1ccccc1)C(c1cccs1)N1CCOCC1 (stereo unspecified)	-2.6%
Cc1nc(C(=O)N2CCCC(C(=O)c3ccc(Cl)cc3)C2)cs1 (stereo unspecified)	-4.61%
CCc1ccc2nc3sc(C(=O)Nc4nnc(CC)s4)c(N)c3cc2c1	90.1% (active)
O=C(NCc1ccco1)c1nc(-c2ccccc2)n(-c2ccccc2)n1	-7.46%
CCCCCCCC(=O)OC(CN1CCCCCC1)CN1CCCC1=O (stereo unspecified)	-0.02%
CN(C)c1ccc(/C=N/N(Cc2ccccc2)c2ccccc2)cc1	95.7% (active)
Clc1cccc(-c2nc3nc4ccccc4nc3n2Cc2ccco2)c1	4.89%
C=CCn1c(CSc2nc3ccccc3s2)nnc1SCC(=O)NCc1ccco1	51.2% (active)
O=C(NCCc1ccccc1)Oc1ccc(Cl)cc1	7.49%
O=C(Nc1ccc(F)cc1F)N1CCCN(CCOc2ccccc2)CC1	9.38%

SMILES	inhibition
Brc1ccc(-c2nnc(-c3ccccc3)o2)o1	8.68%
COc1cccc(C(=O)n2ccc(-c3cccs3)n2)c1	1.68%
CCN(CC)CCN(C(=O)c1cccc([N+](=O)[O-])c1)c1nc2ccc(OC)cc2s1	19.8%
O=C(CSc1ccccc1)Nc1nnc(/C=C/c2ccccc2)s1	9.47%
Nn1c(SCc2ccccc2)nnc1C1CCCCC1	19.7%
O=[N+]([O-])c1cccc(-c2nnc3c4ccccc4c4ccccc4n23)c1	20.8%
O=C1CCCCC1C(=O)c1ccccc1 (stereo unspecified)	95% (active)
O=S(=O)([N-]c1nc2ccccc2nc1-[n+]1ccc(Cc2ccccc2)cc1)c1ccc(Br)s1	15.5%
O=C(/C=C/c1ccc(Cl)c([N+](=O)[O-])c1)c1ccc(O)cc1	-1.19%
O=C(NCCN1CCOCC1)c1ccc2c(c1)N(Cc1ccc(Cl)cc1)CCS2	16.4%
Cc1ccc(NC(=O)COC(=O)CCc2nc3ccccc3n2-c2ccccc2)c(C)c1	4.37%
Cc1cc(=O)[nH]c2nnnn12	0.51%
CCn1cc(C(=O)N2CCN(Cc3ccc4c(c3)OCO4)CC2)c2cc(OC)c(OC)cc2c1=O	4.25%
C=CCn1c(SCC(=O)Nc2nc3ccccc3s2)nnc1-c1ccccc1O	8.54%
Cc1ccc(N=Nc2c(C)[nH]n(-c3ccccc3)c2=O)cc1	23.8%
O=C(NCc1ccccn1)c1ccc2nc(-c3ccco3)c(-c3ccco3)nc2c1	91.8% (active)
COc1ccc(NC(=O)/C(Cl)=C(/Cl)S(=O)Cc2ccc(C)cc2)cn1 (stereo unspecified)	65.8% (active)
CC1=C(C(=O)Nc2ccccc2)C(c2ccco2)C(C#N)=C(SCC(N)=O)N1 (stereo unspecified)	5.4%
O=C(O)CC1(CC(=O)Nc2cccc(C(F)(F)F)c2)CCCC1	-33.1%
COc1ccc(NC(=S)NCC2CCN(c3ccc(OC)cc3)C2)cc1 (stereo unspecified)	67.3% (active)
CCCCN1C(=O)/C(=C/C=C2/C=Cc3ccccc3N2CC)SC1=S	25.9%
Cc1ccc(OS(=O)(=O)c2ccc(-c3csc(C)n3)s2)c(C)c1	10.9%
CCN1CCN(c2nc(Nc3cccc(F)c3)nc(N)c2[N+](=O)[O-])CC1	56.7% (active)
C#CCO[C@@H]1C[C@H](n2cnc3c(=O)[nH]c(NC(=O)C(C)C)nc32)O[C@@H]1CO	-275%

SMILES	inhibition
COc1ccc2nc(NC(=O)c3ccc(Br)s3)sc2c1	15.7%
O=C(OC1CCCCC1=O)c1cccc(S(=O)(=O)NCc2ccccc2)c1 (stereo unspecified)	-5.3%
O=C(NCCCc1ccccc1)C1CCC(CNc2c(N3CCCCC3)c(=O)c2=O)CC1 (stereo unspecified)	-3.38%
O=C1CCCC(O)=C1N=Nc1ccc(S(=O)(=O)N2CCOCC2)cc1	23.9%
CCc1ccccc1N1C(=O)C2C3CC(=O)C(c4ccccc43)C2C1=O (stereo unspecified)	1.91%
CC(=O)Nc1cccc(C(=O)Nc2nc(C)cs2)c1	18.4%
CC(C)(C)c1ccc(CCC2OCC(CN3CCOCC3)O2)cc1 (stereo unspecified)	-0.05%
CCCc1nc2c(c(=O)c3ccccc3n2C)c(=O)n1-c1cc(C)cc(C)c1	5.11%
CCCN(CCC)CC(O)COc1ccccc1C(=O)Nc1ccccc1 (stereo unspecified)	2.75%
O=C(O)COCC(=O)NCc1csc2ccc(Cl)cc12	11.9%
O=C(NC(=O)N1CCSCC1)c1c(Cl)cccc1Cl	2.15%
CC1=C(C)CC2C(=O)N(c3cccc4ccccc34)C(=O)C2C1 (stereo unspecified)	53.5% (active)
CN(C)c1nc(=Nc2cccc(Cl)c2)ss1	13.4%
CN(C)C(=S)Nc1ccc(Br)cc1Cl	-1.61%
CCCc1nc2oc3c(=O)[nH]cnc3c2c2c1COC(C)(C)C2	-3.33%
O=c1cc(CO)oc(C(Nc2cccc([N+](=O)[O-])c2)c2ccccn2)c1O (stereo unspecified)	70.7% (active)
COc1ccc(N2CCC(CNC(=S)Nc3c(C)cccc3C)C2)cc1 (stereo unspecified)	17.1%
CCc1nnc(NC(=O)Cc2cccs2)s1	32.4%
O=C(C1=C(O)C(=O)N(Cc2ccccc2)C1c1ccco1)c1ccco1 (stereo unspecified)	24.5%
CCOC(=O)CN(C(=O)COc1nc(-c2ccccc2)cc(C)c1C#N)c1ccc(F)cc1	7.27%
Cc1onc(-c2ccccc2)c1C(=O)N=C(N)c1ccc(Cl)cc1	13.2%
COc1ccc(-c2cn(-c3ccc(OC)cc3)c(=S)[nH]2)cc1	11.3%
NC(N)=N/N=C/c1ccc(Cl)c([N+](=O)[O-])c1	8.52%
Brc1ccc2c(c1)[C@H]1OCC[C@H]1[C@@H](c1cccs1)N2	-3.81%
